# SNCA expr inhib: reduces expression of the alpha-synuclein gene | AID 1671194 | HEK-293 SNCA-luciferase knock-in, luminescence, 24 h | Potency, µM (doses to about 57.2 µM), for the others: top-dose activity change, negative = inhibition, hits mostly inhibitors | 140,000 compounds, 0.17% hits;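 further: potency means the concentration at half of the fitted maximal effect; plate controls were DMSO cells for no effect and cell-free wells for full effect; nearly all actives have a fitted effect of over 45% in size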
# SNCA viab count: reduces viability of HEK-293 SNCA reporter cells. HEK-293-SNCA-luc viability, GF-AFC fluorescence, 24 h. Potency, µM (series often up to 57.1 µM), without a hit: top-dose activity change, negative = cytotoxicity, actives largely listed as cytotoxic. 150,000 compounds, 0.12% hits. AID 1671193;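 further: potency means the concentration at half of the fitted maximal effect; 0% = DMSO-treated cells and -100% = medium-only wells without cells; nearly all actives have a fitted effect of over 30% in size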
#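 HEK-293-SNCA-luc cells (1500/well) plated 24 h, then exposed 24 h to a dilution series; GF-AFC added 30 min at 37C, fluorescence 405/540 nm; normalised to medium-only and DMSO wells, Hill fit.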
# IP6K1 inh: inhibitors of human IP6K1; Q92551; IP6K1 kinase, ADP-Glo luminescence, 2 h; stronger effect = lower value; activity change, % (series mostly up to about 58 µM); 140,000 compounds, 0.81% hits; AID 1645851; in the data active means activity change below about -25%; further: on the % scale 0 is the no-effect control and ±100 the full control effect
#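 ADP-Glo luminescence measures ADP made by human IP6K1 during a 2 h RT reaction with ATP/IP6 (mix at 1.3 mM/130 uM); top library doses 57.5 and 19.1 uM final.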
# KDM5B inhibitor: inhibitors of human KDM5B histone demethylase | Q9UGL1 | KDM5B demethylase, FDH-coupled NADH fluorescence (FDH is formaldehyde dehydrogenase) | Potency, µM (top dose mostly 57.7 µM), hits mostly inhibitors | 220,000 compounds, 2.6% hits | AID 1347165; further: potency means the concentration at half of the fitted maximal effect; 0% is about no effect; nearly all actives have a fitted effect of over 70% in size
#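 Here, H3K4me3 peptide (12.5 µM in substrate mix) is demethylated by KDM5BΔAP, 200 nM final, after 10 min compound exposure. Formaldehyde product is coupled through FDH (0.25 U/mL in mix) to NADH fluorescence; 30-min ΔRFU feeds dose-response curves.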
# * = called active by the depositor; i = inactive; ? = inconclusive; . = no result shown; [ ] = remark or other dose. Compounds with a hit are over-represented: about 2.9% of the library has one in this group of screens. Unless noted, the call rests on the fitted dose curve; in most records, active means well fitted curve in the direction sought with a large enough effect; inconclusive means small, poorly fitted or top-dose-only effect, or another doubt; inactive means no such curve, though single readings can be large; an effect the other way counts as inactive or inconclusive.
SMILES,SNCA expr inhib,SNCA viab count,IP6K1 inh,KDM5B inhibitor
COCCNc1ncccc1-c1noc([C@@H]2CCCN2Cc2ccco2)n1,-21%[87.6 µM],-8%[87.6 µM],-6,28µM*
Cc1ccc(CNC(=O)CCC2CCCN(S(=O)(=O)c3ccccc3C)C2)cc1 (centres undefined),-17%,5%,9,i
COCc1ccc2c(c1)c(OC(C)(C)C(=O)NCCN1CCOCC1)nn2CCC(C)C,26%,2%,-1,25µM*
Cc1cn2nc(C(=O)NCc3ccccc3Cl)cc2c(N2CCSCC2)n1,-15%,-8%,-12,?
O=C(NCc1cccnc1)c1nc(-c2ccc(F)cc2)c2cnccn12,7%,-7%,0,28µM*
Cc1noc2c(Nc3ccc(C(N)=O)cc3)cc(-c3ccc(F)cc3)nc12,-25%[87.6 µM],-17%[87.6 µM],7,16µM*
COc1ccc(CN2CCOC[C@H]2c2ncc(-c3ccc(S(C)(=O)=O)cc3)[nH]2)cc1,?,-4%[87.6 µM],-1,35µM*
COc1ccc(CN2CCC3(CC(Cc4ccccc4)=NO3)C2)cc1 (centres undefined),-3%,-4%,0,25µM*
O=C(NCCCn1ccnc1)c1ccc2nc(-c3ccc(F)cc3)cn2c1,163%,1%,-2,32µM*
Cc1cc(C)c(CNC(=O)c2nc(-c3ccnn3C)cc3c2ccn3C(C)C)c(=O)[nH]1,13%[87.6 µM],2%[87.6 µM],-11,32µM*
c1ccc2c(-c3csc(NC4CC4)n3)c[nH]c2c1,.,.,.,i
COc1cc(-c2ccnc3nc(CCc4ccccc4)nn23)cc(OC)c1OC,7%,2%,13,14µM*
O=C(NCCc1cccnc1)c1ccc(Cl)cc1Cl,.,.,.,i
COc1ccc(C(=O)N2CCCC3(C2)Nc2cccnc2NC3=NCc2ccccc2)cn1 (centres undefined),-4%,-11%,14,?
O=C(CC1CCCCC1)NCc1nnc2c(-c3nc(C4CC4)no3)cccn12,35%,-2%,12,16µM*
COc1ncccc1-c1cc2c(nc1OC)nc(CCc1ccccc1)n2C,-20%[87.6 µM],-21%[87.6 µM],10,?
COc1ccc2c(c1)CCN=C2C[C@H]1CN(C(=O)c2c(C)noc2C)CC[C@H]1CC(=O)O,-5%,8%,7,22µM*
O=C(c1n[nH]c2c1CCCC2)N1CCc2c(nc3cc(-c4ccccc4)[nH]n3c2=O)C1,-19%,-4%,48,16µM*
NC(=O)Cn1ccc2cc(OCC3CCN(C(=O)Oc4ccccc4Cl)CC3)cnc21,20%,0%,-14,28µM*
COc1ccc(-n2c(=S)[nH]c3cc(C(=O)Nc4ccccc4OC)ccc3c2=O)c(OC)c1,.,.,.,i
O=C(c1ccco1)N1CCCC(c2nn[nH]n2)C1 (centres undefined),-16%,10%,-15,22µM*
C#CCNC(=O)c1nc(-c2c(C)cccc2C)c2ccccn12,23%[87.6 µM],7%[87.6 µM],5,40µM*
CCNc1cc(N2CCC(CCC(=O)NCC3CC3)CC2)ncn1,?,12%,20,i
C/C(=N/NC(=O)CNS(=O)(=O)c1ccccc1)c1ccc(Br)cc1,.,.,.,i
COc1cccc(C(=O)NCCn2ccn3nc(-c4ccc(C)c(C)c4)cc3c2=O)c1,103%,-12%,-12,i
SMILES,SNCA expr inhib,SNCA viab count,IP6K1 inh,KDM5B inhibitor
COC(=O)c1ccccc1NC(=O)O[C@@H]1CO[C@H]2[C@@H]1OC[C@@H]2Nc1nccc(-c2ccc3c(c2)OCO3)n1,-21%,-10%,1,28µM*
CC/C=C/C=C/C1(C)OC(CC(CO)OC)=CC1=O (centres undefined),.,-5%,-1,.
Cn1cc(CN2CCCC23CCN(c2ccc(C(F)(F)F)cn2)CC3)cc1C#N,2%,-6%,13,28µM*
CC(NC(=O)c1ccc2nccn2c1)c1ccc(F)cc1 (centres undefined),16%[87.6 µM],10%[87.6 µM],-8,35µM*
COC(=O)c1ccc2c(c1)NC(=O)C(N(CC(C)C)CC(C)C)S2 (centres undefined),.,.,.,i
COc1ccccc1-c1cc(C(=O)NCCc2ccc(Cl)cc2)c2cnn(C)c2n1,8%,-7%,-10,79µM*
O=C(Cn1ccn2nc(-c3ccc(F)cc3)c(CO)c2c1=O)Nc1cc(F)ccc1Cl,?,-18%,5,i
O=C(OCc1ccc(-c2ccccc2)cc1)c1cnc2ccccc2n1,.,.,.,i
O=C(c1ccccc1F)N1CCC2(CC1)CC(=O)N(c1ccccc1)c1ccccc1O2,-13%,3%,0,i
COc1ccc(C(=O)NC(C)C(=O)N2CCN(c3ccccn3)CC2)cc1F (centres undefined),-24%,-8%,4,?
CNC(=O)c1ccc(N(Cc2ccc(C)cc2)S(C)(=O)=O)cc1,.,.,.,i
Cc1cc(C)c(CNC(=O)c2nc(-c3ccc(CO)cc3)cc3c2ccn3C)c(=O)[nH]1,-19%[87.6 µM],-21%[87.6 µM],1,35µM*
COc1cccc(CN[C@H]2[C@H](O)[C@H](O)C[C@@H]2c2ccc(N3CCOCC3)nc2)c1,-15%[87.6 µM],-3%[87.6 µM],0,35µM*
O=C(N1CCCC1)N1CCN(C2CCNCC2)C(=O)C1,-17%,-10%,10,50µM*
CC(C)(C)c1ccc(C(=O)NCC(c2cccs2)S(=O)(=O)c2ccc(F)cc2)cc1 (centres undefined),-18%,0%,4,?
COc1cc2c(cc1OC)CN(Cc1cc(=O)c(OCc3cccc(Cl)c3)co1)CC2,.,.,.,i
COC(=O)[C@@H]1Cc2c([nH]c3ccccc23)[C@H]2C[C@@H](N3CCOCC3)C[C@@H](c3ccc(F)cc3)N21,16%,1%,-14,13µM*
CCOc1ccccc1CN1CCC2(CCN(Cc3ccsc3)CC2)Oc2ccccc21,-20%,-13%,-14,?
CS(=O)(=O)N1CCN(C(=O)CC[C@H]2NC(=O)c3ccccc3NC2=O)CC1,7%,3%,29,i
COC[C@@H]1CN(c2ncccn2)C[C@H]1C(=O)Nc1ccc(OC)nc1,21%,3%,4,25µM*
CCCNC(=O)Cc1csc2nc(C)c(-c3cc(C)n(-c4cccc(C)c4C)n3)c(=O)n12,0%,-2%,14,?
CSc1cccc(NC(=O)c2cc3c(N4CCSCC4)nc(C)cn3n2)c1,-6%,-5%,-2,25µM*
N#CC1=C(N)OC2=C(C(=O)CCC2)C1c1ccccc1OC(=O)N1CCOCC1 (centres undefined),.,.,.,i
Cc1cc2cc(C(=O)N3CCN(c4ncccc4C#N)CC3)ccc2o1,16%,-28%,10,28µM*
Cc1cn2nc(C(=O)NCc3cccc(Cl)c3)cc2c(N2CCSCC2)n1,-16%,6%,-12,14µM*
SMILES,SNCA expr inhib,SNCA viab count,IP6K1 inh,KDM5B inhibitor
Cc1ccccc1C(=O)N1CCCN(c2nnc3ccc(Cl)cn23)CC1,2%,-5%,40,25µM*
CCCc1noc(-c2ccn3c(CNC(=O)c4ccc(F)c(Cl)c4)nnc3c2)n1,-12%,10%,6,?
COC[C@@H]1CN(c2cnccn2)C[C@H]1C(=O)NCc1ccco1,-18%,16%,12,25µM*
CC1(C(=O)N2CCC(c3ccccc3)CC2)CCOCC1,?,-5%[87.6 µM],-8,i
O=C(O)CCCC(=O)N[C@H]1CO[C@H]2[C@@H]1OC[C@@H]2Nc1nccc(-c2ccc(-c3ccccc3)cc2)n1,19%,9%,7,32µM*
O=C(NC1CC1)c1nc(-c2cccc(C(F)(F)F)c2)c2cnccn12,3%,13%,1,i
COC(=O)[C@@H]1Cc2c([nH]c3ccccc23)[C@H]2C[C@@H](NC3CC3)C[C@@H](c3ccc(F)cc3)N21,28µM*,?,-5,i

# Screening results (PubChem)
